Test results from PubChem BioAssay AID1117319 (Southern Research Institute, 2015).
Out of some 260,000 compounds screened, about 1,500 (0.58%) were called active. Roughly 5% stayed inconclusive and do not appear here.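 Rule for the calls: active = inhibition above a set limit at one or more doses, reproduced on every date tested; inconclusive = results disagree between test dates, or hit never tested in dose response; inactive = the rest.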 Only a sample is shown. Results with a measured potency or affinity are listed apart.

biological target: Virion infectivity factor (Human immunodeficiency virus type 1 group M subtype B (isolate BH10)) + Virion infectivity factor (Human immunodeficiency virus type 1 group M subtype B (isolate BRU/LAI)) + Virion infectivity factor (Human immunodeficiency virus type 1 group M subtype B (isolate PCV12)) + Virion infectivity factor (Human immunodeficiency virus type 1 group M subtype B (isolate HXB2)) + DNA dC->dU-editing enzyme APOBEC-3G (Homo sapiens) (UniProt P69720+P69721+P69722+P69723+Q9HC16); assay: HIV-1 Vif–A3G interaction blockers – biochemical, TR-FRET, GST-Vif 1-94, biotin-A3G peptide, dose response retest, primary screen (AID 1117319); details: TR-FRET GST-Vif / biotin-A3G peptide binding; active compounds read high;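 note: Vif residues 1-94 fused to GST binding biotinylated APOBEC3G peptide 110-148; 0% = full assay without inhibitor and 100% = GST in place of GST-Vif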

inhibition, inactive:
Cc1cc(C)c2c(N)c(C(=O)N3CCc4ccccc4C3)sc2n1 2.97%
O=C(CSc1ccccc1C(=O)O)NC12CC3CC(CC(C3)C1)C2 -8.39%
COC(=O)C1=C(C)OC(N)=C(C#N)C1c1ccsc1 (centres undefined) -0.64%
COc1ccc(NC(=O)/C=C/c2ccc(C)o2)cc1S(=O)(=O)N1CCOCC1 22.6%
Cc1ccc(/C=C/C(=O)Nc2ccncc2)o1 26.1%
O=C(/C=C/c1ccc(F)cc1)Nc1cccc(S(=O)(=O)N2CCOCC2)c1 -3.16%
Cc1cnc(NC(=O)/C=C/c2ccc(Br)o2)s1 20.7%
Cc1ccc(/C=C/C(=O)Nc2nnc(C)s2)o1 30.1%
Cc1ccc(/C=C/C(=O)Nc2ccc(S(N)(=O)=O)cc2)o1 5.06%
Cc1cc(-c2nnc(CCC(=O)N3CCN(Cc4cccc(F)c4)CC3)o2)c(C)o1 -7.15%
COc1ccc(OC)c(CN2CCN(C(=O)c3cccs3)CC2)c1 1.09%
COc1ccc(Oc2nc(-c3cccnc3)nc3ccccc23)cc1 -18.5%
CCC(OC(=O)c1nsc(Cl)c1Cl)C(=O)NC(C)(C)CC (centres undefined) -6.48%
CC(NC(=O)c1cccc(S(=O)(=O)N2CCN(Cc3ccccc3)CC2)c1)c1ccc(Cl)cc1 (centres undefined) 3.65%
CCOC(=O)c1cn2nc(Oc3ccc(NC(C)=O)cc3)ccc2n1 -0.1%
CC(NC(=O)c1ccc2nc(Cc3cccc(Cl)c3)oc2c1)c1ccncn1 (centres undefined) 0.5%
CN(C)C(=O)CCc1ccc2c3c([nH]c2c1)[C@]1(CCC2CCCC2)[C@@H](C(=O)N2CCOCC2)C[C@H](CC(=O)NCCC2=CCCCC2)C(=O)N1CC3 4.07%
CCOc1ncccc1C(=O)OCC(=O)NC1CCCCCC1 -6.35%
Cc1cc(S(=O)(=O)Nc2ncnc3sccc23)ccc1F 1.05%
CCOC(=O)C(C)/C(C)=N/NC(=O)CCC(=O)Nc1cc(C)ccc1C (centres undefined) 3.1%
CCOC(=O)c1nc(C)n(-c2ccc(Cl)cc2Cl)n1 23.2%
CCOC(=O)c1nn(-c2ccccc2C)c(=O)c(C#N)c1C 12.1%
O=C(Oc1c(-c2ccccc2)oc2ccccc2c1=O)c1ccccc1 -7.08%
Cc1ccccc1NC(=O)c1c(C)[nH]c(=S)c(C#N)c1-c1ccc(Cl)cc1 -0.84%
COc1ccc(-c2c3c([nH]c(=S)c2C#N)CCC3)cc1 -9.25%
N#Cc1c(-c2ccc(Cl)cc2)c2c([nH]c1=S)CCCC2 -9.58%
COc1ccc(OC)c(-c2c3c([nH]c(=S)c2C#N)CCCC3)c1 -14.3%
N#Cc1c(-c2cccnc2)c2c([nH]c1=S)CCCC2 28.4%
Cc1ccc(-c2c(C(=O)Nc3ccccc3C)c(C)[nH]c(=S)c2C#N)o1 17.8%
CC(=O)OC1CC[C@@]2(C)C(CCC3C2CC(=O)[C@@]2(C)C3CC3CC(C)=CC(=O)C32)C1 (some centres undefined) -1.09%
CC(Oc1ccccc1F)C(=O)NNC(=O)CCS(=O)(=O)c1ccccc1Cl (centres undefined) 3.79%
CC1CC(C)(C)NC(=S)N1CCC(=O)N1CCc2ccccc2C1 (centres undefined) -8.29%
CC1(C)C(=O)NCCN1C(=O)CCC(=O)O -4.36%
Cc1ccc(CNC(=O)C2CC3Cn4c(nc5cc6ccccc6cc54)C3N2C)o1 (centres undefined) 5.41%
O=C(CSc1ccc(-c2nc3ccccc3[nH]2)cn1)Nc1ccc(S(=O)(=O)N2CCCC2)cc1 -5.26%
O=C(CSc1nnc(NC(=O)c2cccc(Cl)c2)s1)NCC1CCCO1 (centres undefined) 3.82%
CCOc1cc(N2CCOCC2)c(OCC)cc1NC(=O)COc1ccc2ccc(=O)oc2c1 -0.33%
COc1ccccc1C(c1nnnn1Cc1ccco1)N1CCN(c2cccc(C)c2C)CC1 (centres undefined) 25.8%
O=C(c1cc(COc2ccc3ncccc3c2)on1)N1CCC[C@H]1CO 1.67%
COC(=O)C1CCCCN1C(=O)c1cc(COc2cccc3cccnc23)on1 (centres undefined) 4.07%
COc1cccc(CNC(=O)CCCN2C(=O)C(c3ccccc3)Oc3cccnc32)c1OC (centres undefined) -2.88%
CCOC(=O)C1=C(C)N(C2CCCCC2)C(=O)C1 -5.38%
COC(=O)/C(C(C)=O)=C(/C=C/C=C/N(C)C)N(C)C 16.1%
COC(=O)\C(C(C)=O)=C(/C=C/C=C/N(C)C)N(C)C 27.9%
COCCNC(=O)c1cc(-c2ccncc2)nc2ccc(S(=O)(=O)N3CCOCC3)cc12 -13.5%
CC1(C)[C@@H](O)CC[C@]2(C)[C@H]3C(=O)C=C4[C@@H]5C[C@@](C)(C(=O)O)CC[C@]5(C)CC[C@@]4(C)[C@]3(C)CC[C@@H]12 27.5%
Cc1ccc(C2C(C#N)=C(N)Oc3cc(C)oc(=O)c32)o1 (centres undefined) -6.32%
Cc1ccc([C@H]2C(C#N)=C(N)Oc3cc(C)oc(=O)c32)o1 1.59%
CCCCCC(=O)NNC1CC(=O)N(c2ccccc2)C1=O (centres undefined) -9.34%
C[C@H](N)c1nnc(SCc2ccc(Cl)cc2Cl)o1 1.96%
CCN1C(C)=C(C)S/C1=C1\SC(=S)N(N)C1=O 7%
Cn1cc(/C=N/NC(=O)c2cc3cc(Br)ccc3o2)c2ccccc21 -7.92%
O=C(O)Cn1cc(/C=N/NC(=O)c2cc3cc(Br)ccc3o2)c2ccccc21 0.84%
COc1ccc(Cl)cc1C(=O)NNC(=O)CSc1nnc2ccccn12 -2.97%
COC(=O)/C=C/C(=O)Nc1cccnc1 15.1%
O=C(/C=N/O)Nc1cccnc1 28.5%
COc1c(OC(C)=O)ccc(/C=C/c2ccc3cccc(OCc4ccccc4)c3n2)c1[N+](=O)[O-] 5.7%
CCOc1c(OC(C)=O)ccc(/C=C/c2ccc3cccc(OC)c3n2)c1[N+](=O)[O-] 21.2%
O=C(CSCC(=O)c1ccccc1)Nc1ccccc1Cl -5.7%
COc1ccc(C(=O)Nc2cccc(-c3nnc(-c4ccco4)o3)c2)cc1 -0.63%
S=C(NCCN1CCOCC1)N/N=C/c1ccccc1 0.06%
Oc1ccc(/C=N/NC(=S)NCCN2CCOCC2)c(O)c1 24.1%
CC(=O)NCCOc1ccc(C(=O)O)cc1 -5.42%
CCCCOC(=O)n1c(=O)oc2ccc(S(=O)(=O)N3CCCCC3)cc21 -5.83%
O=C(O)c1cc([N+](=O)[O-])cc2ccccc12 -6.07%
O=[N+]([O-])c1cc(-c2ccccc2)cc([N+](=O)[O-])c1O -4.83%
Cc1cc(Cl)c2oc(C(=O)N3CCN(c4cnccn4)CC3)c(C)c2c1 2.03%
O=C(Cc1ccccc1)NC(Nc1cccc2ccccc12)C(Cl)(Cl)Cl (centres undefined) -5.91%
CC(C)(C)NC(NC(=O)Cc1ccccc1)C(Cl)(Cl)Cl (centres undefined) 2.28%
CN(CCC1CCOCC1)C(=O)C1CCC(=O)N(CCc2ccc(Cl)cc2)C1 (centres undefined) -0.45%
CN1/C(=C\C=Nc2ccccc2)C(C)(C)c2ccccc21 13.4%
CN1/C(=C\C=Nc2ccc3ccccc3c2)C(C)(C)c2ccccc21 15.9%
Cc1nc2ccccc2nc1-c1ccc([N+](=O)[O-])cc1 3.82%
COc1cc2c3c(c1OC)C1(C=CC(=O)C=C1)CC3N(C(=O)c1ccccc1)CC2 (centres undefined) 16.3%
COc1cc2c3c(c1OC)C1(C=CC(=O)C=C1)CC3N(C(C)=O)CC2 (centres undefined) 25.2%
O=S(=O)(Nc1ccccc1)c1ccc(-c2cnc(C3CC3)o2)cc1 5.89%
CCOc1ccc2c(C)c(C)c(=O)oc2c1OCC -2.36%
COc1cccc(-n2c(C)c3c(OC)cccc(=O)c3c2C)c1 31.7%
CCOc1ccccc1N1CCN(Cc2ccco2)CC1 0.19%
CCOc1ccccc1OCC(=O)O 2.95%
COC(=O)c1c(C(=O)OC)c(C)n(Cc2ccco2)c1C 1.05%
COc1cccc(=O)c2c(C)n(CC(=O)c3ccccc3)c(C)c12 19.6%
CCOc1ccccc1N1C(=O)c2ccc(C(=O)O)cc2C1=O -5.01%
CCOc1cccc2cc(C(C)=O)oc12 -1.92%
CCN(CC(=O)Nc1c(F)cccc1F)C(=O)c1ccc2c(c1)OCCO2 8.86%
CCOc1ccc(CN(C)C(=O)CCc2ccc(S(=O)(=O)N3CCCCCC3)cc2)cc1 -5.71%
CNC(=O)c1c(NC(=O)CS(=O)(=O)c2ccccc2)sc(C)c1C 2.6%
OC1CCCN(C(=S)Nc2ccc(SC(F)F)cc2)C1 (centres undefined) 21.9%
Cc1ccc(NC(=O)CSc2nc(=O)n(CCN(C)C)c3c2CCCC3)cc1Cl -8.42%
COC(=O)c1cc2occc2n1CC(=O)N(C)C1CCCCC1 15.2%
CN1CCN(c2cc(N3CCc4ccccc4C3)c(F)cc2[N+](=O)[O-])CC1 -1.87%
COc1ccc(Br)c(C(=O)NNC(=O)c2ccc(NS(=O)(=O)c3cccs3)cc2)c1 2.76%
C(C#CCN1CCOCC1)#CCN1CCOCC1 5.57%
CCc1ccccc1Nc1nc(N)nc(CSc2nnnn2C)n1 0.07%
